Screening data as filed in PubChem BioAssay.
VP16 counter – Gal4-VP16 reporter inhibition counter-screen; Drosophila S2 Gal4-VP16 UAS-luciferase, luminescence, 20 h; Potency, µM (titrated, usually from 53.6 µM), for inactives: at the highest dose activity, negative = inhibition, most hits filed as inhibitors; actives 3.5% (n = 310,000);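 note: Gal4-VP16 expression switched on by copper sulfate through the metallothionein promoter; potency is the fitted concentration of half-maximal effect; % is set by controls: 0 for no effect and ±100 for the full control effect; nearly all actives have a fitted effect of over 50% in size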
uPA generation – blocks generation of uPA at the cell surface; cell surface uPA generation assay, qHTS; Potency, µM (highest dose often 38.3 µM), inactives show at the highest dose activity change, negative = inhibition, actives largely listed as inhibitors; actives 0.31% (n = 330,000); active = well fitted inhibition curve with a large enough effect; inconclusive = small, poorly fitted or top-dose-only effect; inactive = no such curve, though single readings can be large or run the other way; tested in mouse RAW 264.7 cells; note: potency is the fitted concentration of half-maximal effect; % is set by controls: 0 for no effect and ±100 for the full control effect; nearly all actives have a fitted effect of over 55% in size
TRPV1 ag – agonists of human vanilloid receptor 1 (TRPV1) | Q8NER1 | TRPV1-expressing cells, Fluo-8 calcium influx, agonist mode | activation, % at 8.33 µM | actives 0.19% (n = 320,000); in the data active = activation above about 80%; inconclusive = between about 30% and that limit; note: 0% is about no effect
Target sequence (Q8NER1 whole entry, looked up): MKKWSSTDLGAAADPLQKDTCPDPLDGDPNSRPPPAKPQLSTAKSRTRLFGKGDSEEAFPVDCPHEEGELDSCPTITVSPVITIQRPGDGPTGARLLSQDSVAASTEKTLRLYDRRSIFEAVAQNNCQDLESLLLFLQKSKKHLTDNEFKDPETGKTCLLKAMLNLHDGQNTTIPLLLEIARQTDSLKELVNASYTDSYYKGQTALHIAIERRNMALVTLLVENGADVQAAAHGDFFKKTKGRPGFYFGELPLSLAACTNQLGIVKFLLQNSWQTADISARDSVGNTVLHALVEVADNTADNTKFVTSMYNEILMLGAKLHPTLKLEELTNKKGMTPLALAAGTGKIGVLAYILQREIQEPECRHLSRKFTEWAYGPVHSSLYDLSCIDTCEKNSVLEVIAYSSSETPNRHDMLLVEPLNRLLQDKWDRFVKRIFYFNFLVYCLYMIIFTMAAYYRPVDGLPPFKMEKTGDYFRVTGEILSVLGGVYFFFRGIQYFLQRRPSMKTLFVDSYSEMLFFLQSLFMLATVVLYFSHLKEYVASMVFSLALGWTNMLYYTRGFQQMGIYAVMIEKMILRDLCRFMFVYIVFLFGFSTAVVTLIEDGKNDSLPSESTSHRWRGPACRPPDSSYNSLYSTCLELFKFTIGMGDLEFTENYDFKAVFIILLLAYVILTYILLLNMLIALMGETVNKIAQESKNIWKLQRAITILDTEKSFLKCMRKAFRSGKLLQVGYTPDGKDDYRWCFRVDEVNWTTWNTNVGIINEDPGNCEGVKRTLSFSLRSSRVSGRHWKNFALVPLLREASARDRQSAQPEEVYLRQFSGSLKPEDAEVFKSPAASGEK
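TRPV1-expressing cells were cultured overnight at 35.5C and loaded with Fluo-8 calcium dye for 40 to 90 min at room temperature. After a 10 s baseline, compound was added and calcium influx was read kinetically for 3 min (ex 480/em 520 nm).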
TRPV1 PAM – enhances activation of the human vanilloid receptor TRPV1; actives 0.02% (n = 320,000); AID 540277; TRPV1-expressing cells, Fluo-8 calcium influx, capsaicin EC20 potentiation; potentiation, % at 8.33 µM; Q8NER1; in the data active = potentiation above about 80%; inconclusive = between about 30% and that limit; note: 0% is about no effect
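TRPV1-expressing cells were cultured overnight at 35.5C and loaded with Fluo-8 calcium dye for 40 to 90 min at room temperature. After a 10 s baseline, compound was added and calcium influx was read kinetically for 3 min (ex 480/em 520 nm).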
RORg inh – blocks mouse ROR gamma transcriptional activity; actives 5.4% (n = 310,000); Drosophila S2 Gal4-RORgamma UAS-luciferase reporter, 20 h; Potency, µM (titrated, usually from 53.6 µM), inactives show at the highest dose activity change, negative = inhibition, actives largely listed as inhibitors; P51450; AID 2551; note: potency is the fitted concentration of half-maximal effect; % is set by controls: 0 for no effect and ±100 for the full control effect; nearly all actives have a fitted effect of over 60% in size
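A Gal4/UAS one-hybrid system in insect cells: metallothionein-promoter Gal4–ROR gamma fusion plus Photinus luciferase reporter. Copper sulfate 700 uM final, 20 hr ambient incubation, luminescent detection after 10 min with reagent.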
* = called active by the depositor; ? = inconclusive; / = no result shown; [ ] = another dose, or the depositor's remark. In the library only some 5.8% were active in any assay of this set; here they are far more common. Unless noted, calls come from the whole dose curve; as a rule, active = well fitted curve in the direction sought with a large enough effect; inconclusive = small, poorly fitted or top-dose-only effect, or another doubt; inactive = no such curve, though single readings can be large; an effect the other way counts as inactive or inconclusive.

SMILES	VP16 counter	uPA generation	TRPV1 ag	TRPV1 PAM	RORg inh
S=C(NCc1cccnc1)Nc1ccc2c(c1)OCO2	1.3%	4.2%	-4.4	6.0	-12.3%
CC(CNC(=O)COC(=O)c1cccnc1Cl)c1ccccc1 (configuration not stated)	/	3.2%	2.1	27.2	/
S=c1[nH]nc(-c2ccc(Cl)cc2)n1CCCN1CCOCC1	-3.0%	10.8%	-2.8	-2.7	10µM*
c1ccc(Cn2c(CNc3nc4ccccc4n3CCN3CCCCC3)nc3ccccc32)cc1	?	-16.8%	27.7	-13.2	?
Cc1cc(C)nc(NC(=S)Nc2cccc(F)c2)c1	7.08µM*	5.2%	/	/	1.78µM*
Fc1ccc(N/N=C/c2ccncc2)c(F)c1	18.3%	2.0%	?	-7.5	?
C/C(=N\NC(=S)Nc1ccc(C(C)C)cc1)c1ccc2c(c1)OCO2	?	-2.3%	1.1	-1.6	6.31µM*
O=C(Nc1ccc(N2CCCCCC2)cc1)c1ccc[nH]1	/	?	?	-16.7	/
COc1ccc(C(=O)CNc2ccc3ccccc3c2)cc1	?	-1.5%	?	16.0	12.6µM*
FC(F)Oc1ccc(/C=N/NC(=S)Nc2cc(C(F)(F)F)ccc2Cl)cc1	5.62µM*	7.9%	-1.2	-6.0	1.26µM*
Cc1nn(S(=O)(=O)c2ccccc2)c(C)c1S(=O)(=O)N1CCC(C)CC1	6.1%	18.7%	1.1	1.3	-19.8%
COc1ccc(-c2cc3nc(CCl)[nH]c(=O)c3s2)cc1	10µM*	-2.4%	-3.7	4.2	?
CN(C)S(=O)(=O)c1cccc(N=C2NN=C(c3ccccc3)CS2)c1	15.8µM*	-7.4%	0.2	-0.3	?
CC(C)(C)c1ccc(OCc2ccc(C(=O)N/N=C/c3ccc(O)c(O)c3)cc2)cc1	15.8µM*	-14.8%	?	10.1	?
CC(=O)c1cccc(NC(=O)C2CCCN(S(=O)(=O)c3ccc(F)cc3)C2)c1 (configuration not stated)	-14.0%	-0.2%	22.7	-6.9	12.8%
COc1ccc(-c2csc(N3CCC(c4ccccc4)C3)n2)cc1 (configuration not stated)	-6.0%	1.8%	-6.4	3.0	11.2µM*
CC(=O)Nc1ccccc1OCC(=O)c1cc(C)n(Cc2cccs2)c1C	1.26µM*	-5.7%	1.5	-13.2	-38.0%
O=C1CC(Sc2ncccn2)C(=O)N1c1ccccc1 (configuration not stated)	-2.3%	2.0%	0.2	0.4	?
c1ccc(-c2nc(NCCCn3ccnc3)c3ccccc3n2)cc1	1.1%	4.3%	6.5	-2.3	-8.5%
COC(=O)C/C=C\[C@@H](C)[C@@H](/C=N\OC[C@@H]1O[C@H](c2ccccc2)C=C[C@@H]1Oc1ccc(OC)cc1)NS(=O)(=O)c1ccc(C)cc1	-3.4%[10 µM]	/	/	/	-1.9%[10 µM]
CCOc1ccc(C(=O)CCN2CCCCC2)cc1	-8.8%	-3.3%	-0.8	3.5	33.3%
CCOC(=O)C1(CCc2ccccc2)CCN(Cc2ccccn2)CC1	11.2µM*	0.8%	15.1	-0.8	5.01µM*
CCc1ccccc1OCC(=O)Nc1cc(S(=O)(=O)N(CC)CC)ccc1N1CCOCC1	/	2.4%	21.4	-0.8	/
CS(=O)(=O)N1CCc2cc(C(=O)Nc3ccc(Br)cc3)ccc21	-5.4%	2.2%	88.2*	-6.7	-33.5%
COC(=O)c1ccc(NC(=S)NC2CC3CCC2C3)cc1 (configuration not stated)	?	1.9%	?	-22.0	11.2µM*
SMILES	VP16 counter	uPA generation	TRPV1 ag	TRPV1 PAM	RORg inh
CS(=O)(=O)c1ccc2nc(NC(=O)c3cccs3)sc2c1	8.91µM*	?	10.9	-5.5	14.1µM*
COCCNc1ncnc2ccc(-c3cccc(OC)c3)cc12	2.7%	/	/	/	?
CCc1ccc(NC(=S)N2CCN(c3cccc(OC)c3)CC2)cc1	?	10.0%	?	-10.7	12.6µM*
S=c1[nH]nc(CNc2ccc(Cl)cc2)n1Cc1ccccc1	-17.1%	1.8%	0.9	-5.1	3.55µM*
COc1ccc(NC(=O)C2CCN(S(=O)(=O)c3ccc(N4CCCC4=O)cc3)CC2)c(OC)c1	?	-2.4%	3.0	17.3	?
CC(C)Cn1c(-c2csc3c2CCCC3)n[nH]c1=S	5.01µM*	8.5%	-1.1	-12.8	2.82µM*
CCOc1ccc(NC(=O)CCCN2C(=S)NC(C)(C)CC2C)cc1 (configuration not stated)	?	-3.2%	-2.8	3.2	?
COc1ccc(C(C)=O)cc1CSc1nnc(C)n1-c1ccccc1	13.0%	-1.9%	2.3	3.3	0.0%
Cc1ccc(S(=O)(=O)N2CCSCCSCCSCCSCC2)cc1	/	-1.4%	/	/	/
COc1ccc2ccccc2c1/C=N/NC(=O)c1cccc(Br)c1	2.7%	1.1%	0.0	11.1	-35.3%
S=c1[nH]c(-c2ccccc2)cn1-c1ccccc1	10µM*	?	0.7	23.2	10µM*
C/C(=N\NC(=S)NC(C)C)c1ccccc1OC(F)F	5.62µM*	-8.5%	3.8	-7.4	1.78µM*
C/C(=C\C(=O)c1cccnc1)Nc1ccc(O)cc1	?	-13.8%	1.2	11.4	12.6µM*
C=CCn1c(C(CCCC)CC(O)COCCC)n[nH]c1=S (configuration not stated)	?	7.1%	5.4	1.6	7.08µM*
O=C(CN1CCN(c2ccccc2F)CC1)Nc1ccc2c(c1)CCC2	22.4µM*	-2.2%	?	-20.1	-34.8%
OC[C@@H]1O[C@H](OC2[C@@H](O)[C@@H](O)[C@@H](O)O[C@@H]2CO)[C@H](O)[C@@H](O)[C@@H]1OC1O[C@H](CO)[C@@H](O)[C@H](O)[C@@H]1O (some centres not stated)	-2.6%	/	/	/	-2.8%
COc1ccc(/C=N\NC(=O)c2c(C)nc3ccc(Br)cn23)cc1	-102.2%	?	5.0	13.4	10µM*
CCOc1ccc2nc(SC3CC(=O)N(c4ccc(C)cc4)C3=O)sc2c1 (configuration not stated)	-17.8%	/	-3.0	4.8	-0.2%
Cc1ccc(NC(=O)C(C)Sc2nnc(C)n2C2CC2)cc1S(=O)(=O)N1CCOCC1 (configuration not stated)	/	13.8%	1.1	-7.4	/
Cc1ccccc1NC1=NC(=S)N(c2ccccc2)C12CCCCC2	?	9.2%	15.3	-13.9	3.55µM*
Cc1ccc(S(=O)(=O)/N=C(/NC(=S)Nc2cccc(C)c2)c2ccccc2)cc1	12.6µM*	-2.3%	1.0	-0.5	?
